Results on 20 compounds are retold here after PubChem BioAssay (NCATS).

Values without a mark were called inactive. Records with an inconclusive call do not appear. Active and inactive are the calls of the source. Calls come from the whole dose curve; as a rule, active = well fitted curve in the direction sought with a large enough effect; inconclusive = small, poorly fitted or top-dose-only effect, or another doubt; inactive = no such curve, though single readings can be large; an effect the other way counts as inactive or inconclusive. Where a SMILES comes first, the peptide text is derived from it. [ ]: non-standard residue; d: D form.

The target in test [1] is Glutathione peroxidase 1 (Homo sapiens) (UniProt P07203). The test is described as follows: Primary qHTS Assay for Inhibitors of Recombinant Selenoprotein Glutathione Peroxidase 1 (GPX1) (AID 1845191). For activity, negative = inhibition: % is set by controls: 0 for no effect and ±100 for the full control effect. Note: nearly all actives have a fitted effect of over 65% in size. In outline: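 NADPH consumption tracked by fluorescence at 340/450 nm between t=0 and t=15 min, room temperature. Final mix: 10 nM GPX1, 100 nM glutathione reductase, 1 mM GSH, 0.5 mM NADPH, 0.5 mM cumene hydroperoxide, 0.01% BSA; 30 min compound–enzyme preincubation.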
On the technique in general: qHTS replaces the single test concentration by a dilution series.

In test [2] the target is Phospholipid hydroperoxide glutathione peroxidase GPX4 (Homo sapiens) (UniProt P36969). Description: Primary qHTS Assay for Inhibitors of Recombinant Selenoprotein Glutathione Peroxidase 4 (GPX4) (AID 1845192). For activity change, negative = inhibition: series mostly up to about 50 µM; % is set by controls: 0 for no effect and ±100 for the full control effect. Note: nearly all actives have a fitted effect of over 65% in size. In outline: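 NADPH consumption followed by fluorescence at 340/450 nm, t=0 and after 15 min at room temperature. Reaction started with cumene hydroperoxide (0.5 mM final) after 30 min compound–GPX4 preincubation; final 200 nM GPX4, 100 nM GR, 1 mM GSH, 0.5 mM NADPH.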

Test [3] has as its target Luciferin 4-monooxygenase (Photinus pyralis) (UniProt P08659). The test is described as follows: Primary firefly luciferase (FLuc) qHTS assay for identification of artifact compounds. (AID 1845220).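 For activity change, negative = inhibition: series mostly up to about 54 µM; plate controls were DMSO vehicle for no effect and no enzyme for full effect.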 Note: nearly all actives have a fitted effect of over 60% in size. The essentials: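 Cell-free, 1536-well qHTS. Buffer pH 7.6 with 0.01% Tween-20 and 0.05% BSA; 10 uM D-luciferin, 10 uM ATP; 10 nM P. pyralis luciferase; luminescence after 5 min.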

Test [4] is described as follows: Primary fluorescence-based thiol-reactive (MSTI) qHTS assay for identification of artifact compounds. (AID 1845221).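 For activity change, negative = thiol reactive: series mostly up to about 54 µM; thiol-reactive compounds lower the probe fluorescence signal.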 Note: nearly all actives have a fitted effect of over 65% in size. Note: potency is the fitted concentration of half-maximal effect. In outline: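 qHTS titration of compound; 4 uM MSTI, PBS pH 7.4, 2% DMSO; 1 h RT, dark; fluorescence 525/598 nm; normalized to Acetyl-MSTI and MSTI; 4-parameter Hill fit.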
Test [5] relates to Nanoluciferase (engineered Oplophorus gracilirostris luciferase). Description: Primary Nanoluciferase (NLuc) qHTS assay for identification of artifact compounds. (AID 1845222).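 Note: series mostly up to about 54 µM; 0% = DMSO and -100% = no enzyme.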 In outline:
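Compounds are pinned into diluted (1:55) conditioned medium of NLuc-expressing S16 cells and held 15 min at room temperature protected from light. Nano-Glo substrate follows, and luminescence is read 5 min later.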

A short description of test [6]: Primary redox qHTS assay for identification of artifact compounds. (AID 1845223).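 Note: 0% = DMSO and 100% = reference compound.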 The essentials:
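Redox-cycling detection via DTT (250 uM final) oxidation coupled to Amplex Red (25 uM)/HRP (250 mU/mL) in HBSS. 15 min preincubation plus 30 min after DTT, room temperature. Ex/Em 525/598 nm; 4-parameter Hill fit against DMSO and 10 uM DA3003.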

Sequence of Glutathione peroxidase 1 (Homo sapiens) (P07203 whole entry, looked up): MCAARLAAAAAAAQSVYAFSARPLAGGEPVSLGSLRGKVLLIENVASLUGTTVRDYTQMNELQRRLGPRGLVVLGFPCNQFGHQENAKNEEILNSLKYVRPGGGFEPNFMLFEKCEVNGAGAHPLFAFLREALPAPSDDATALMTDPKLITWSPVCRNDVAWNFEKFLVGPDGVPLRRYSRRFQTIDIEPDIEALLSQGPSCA
Sequence of Phospholipid hydroperoxide glutathione peroxidase GPX4 (Homo sapiens) (P36969 whole entry, looked up): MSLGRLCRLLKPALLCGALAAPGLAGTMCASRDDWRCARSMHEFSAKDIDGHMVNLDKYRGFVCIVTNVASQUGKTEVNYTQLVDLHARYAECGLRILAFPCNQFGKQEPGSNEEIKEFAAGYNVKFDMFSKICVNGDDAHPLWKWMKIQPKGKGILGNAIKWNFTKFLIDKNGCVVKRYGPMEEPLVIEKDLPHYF

With `CCC(=O)O[C@]1(C(=O)CCl)[C@@H](C)C[C@H]2[C@@H]3C[C@H](F)C4=CC(=O)C=C[C@]4(C)[C@@]3(F)[C@@H](O)C[C@@]21C`, the Potency result in test [1], in test [2], in test [3], in test [4], in test [5] and in test [6] was “inactive” throughout.

Consider `COCCCNCC1COc2ccccc2O1` (stereo not given), for which the Potency entry in test [1], in test [2], in test [3], in test [4], in test [5] and in test [6] was “inactive” throughout.

`CC(C)(OC1OC(CO)C(O)C(O)C1O)C1CCC(O)(CO)C2CC(O)C(C)(O)C2C1` (stereo not given): the Potency entry in test [1], in test [2], in test [3], in test [4], in test [5] and in test [6] was “inactive” in each case.

`NC(Cc1c[nH]c2ccccc12)C(=O)NC(CCC(=O)O)C(=O)O` (stereo not given): the Potency result in test [1], in test [2], in test [3], in test [4], in test [5] and in test [6] was “inactive” throughout.

For `C[C@@H]1O[C@@H](O[C@@H]2[C@@H](O)[C@@H](O)[C@H](O[C@@H]3[C@@H](O)[C@@H](O[C@]4(CO)O[C@H](CO)[C@@H](O)[C@@H]4OC(=O)/C=C/c4ccc(O)cc4)O[C@H](CO)[C@H]3OC(=O)/C=C/c3ccc(O)cc3)O[C@H]2C)[C@H](O)[C@H](O)[C@H]1O`, the Potency result in test [1] and in test [2] was “inactive” in each case. Also, the outcome in test [3] was “inactive [at 11.6 µM]”. In addition, the activity change, negative = thiol reactive in test [4] is 65.2% [at 11.5 µM]. Moreover, the activity, negative = inhibition in test [5] was 1.58% [at 11.6 µM]. Besides, the redox activity (% of DA3003) in test [6] was -13.4% [at 11.5 µM].

In the case of `COC1(CC(C)C)NC(=O)C(O)(Cc2ccccc2)NC1=O` (stereo not given), the Potency result in test [1], in test [2], in test [3], in test [4], in test [5] and in test [6] was “inactive” in each case.

As for `CC(=O)N[C@H](Cc1ccc(O)cc1)C(=O)N[C@H](CCCN=C(N)N)C(=O)N[C@H](Cc1ccccc1)C(N)=O` (Ac-[dY]-[dR]-[dF]-NH2), the Potency result in test [1], in test [2], in test [3], in test [4], in test [5] and in test [6] was “inactive” in each case.

With `COC1CCCC/C(C)=C/C2C=C(C)C(C)C3C(CC(C)C)NC(=O)C23C(=O)C1` (stereo not given), the Potency entry in test [1], in test [2], in test [3], in test [4], in test [5] and in test [6] was “inactive” in each case.

Consider `C=CC1(C)C=C2C(O)CC3C(C)(C(=O)O)CCCC3(C)C2CC1` (stereo not given), for which the Potency result in test [1], in test [2], in test [3], in test [4], in test [5] and in test [6] was “inactive” in each case.

For `CC(C)c1ccc(CC(=O)N2CCC[C@@H](c3cccc(OC(C)(C)C(=O)O)c3)C2)cc1`, the Potency result in test [1], in test [2], in test [3], in test [4], in test [5] and in test [6] was “inactive” throughout.

On to `COc1ccc(C(O[C@@H]2O[C@H](CO)[C@@H](O)[C@H](O)[C@H]2O)C(CO)Oc2ccc(/C=C/CO)cc2OC)cc1O` (stereo not given in full), for which the Potency entry in test [1], in test [2], in test [3], in test [5] and in test [6] was “inactive” throughout. For the same compound, the Potency in test [4] is 5.19 µM (active).

In the case of `COc1cc(C2c3cc(O)c(OC)cc3CC(CO)C2CO)ccc1O` (stereo not given), the Potency entry in test [1], in test [2], in test [3], in test [5] and in test [6] was “inactive” in each case. The Potency in test [4] was 8.26 µM (active).

Take `CC1OC(OC2C(O)C(C(=O)O)OC(OC3CCC4(C)C(CCC5(C)C4C=CC4=C6CC(C)(C)CC(O)C6(C)CCC45C)C3(C)C)C2OC2OCC(O)C(O)C2O)C(O)C(O)C1O` (stereo not given): the Potency entry in test [1] and in test [2] was “inactive” in each case. In addition, the outcome in test [3] was “inactive [at 11.6 µM]”. Further, the activity change, negative = thiol reactive in test [4] was 161% [at 11.5 µM]. Also, the activity, negative = inhibition in test [5] was -10.9% [at 11.6 µM]. Also, in test [6], the redox activity (% of DA3003) is 18.4% [at 11.5 µM].

Take `C=CC1(C)CC(O)C2(CCC3C(C)(C(=O)O)CCCC3(C)C2=O)C1` (stereo not given): the Potency entry in test [1], in test [2], in test [3], in test [4], in test [5] and in test [6] was “inactive” throughout.

Take `CC1OC(OC2C(C)OC(OC3C(OC(=O)/C=C/c4ccc(O)cc4)C(CO)OC(OC4(COC(=O)/C=C/c5ccc(O)cc5)OC(CO)C(O)C4O)C3OC3OCC(O)(CO)C3O)C(O)C2O)C(O)C(O)C1O` (stereo not given): the Potency entry in test [1] and in test [2] was “inactive” throughout. Besides, the activity change, negative = inhibition in test [3] was -0.562% [at 11.6 µM]. Moreover, the activity change, negative = thiol reactive in test [4] is 1.76% [at 11.5 µM]. Moreover, the activity, negative = inhibition in test [5] is 0.249% [at 11.6 µM]. Further, the redox activity (% of DA3003) in test [6] is -13.7% [at 11.5 µM].

For the compound `C=C1CC[C@H]2[C@@](C)(CCC(O)[C@@]2(C)CO)[C@@H]1C/C=C(/C(=O)O)C(O)CO` (stereo not given in full), the Potency result in test [1], in test [2], in test [3], in test [5] and in test [6] was “inactive” in each case. Besides, the Potency in test [4] was 6.56 µM (active).

For the compound `COC(=O)C1=C[C@@H](O)[C@@H](O)[C@H](O[C@@H]2O[C@H](COC(=O)/C=C/c3ccccc3)[C@@H](O)[C@H](O)[C@H]2O)C1`, the Potency result in test [1], in test [2], in test [3], in test [4], in test [5] and in test [6] was “inactive” each time.

On to `C=CC1(C)CC(OC(=O)C(=C)C(O)COC(C)=O)C(C(=C)C(=O)OC)C(O)C1C(=C)CO` (stereo not given), for which the Potency entry in test [1], in test [2], in test [3], in test [4], in test [5] and in test [6] was “inactive” throughout.

As to `N[C@@H](CC(=O)N1CCn2c(nnc2C(F)(F)F)C1)Cc1[nH]nc2c(F)c(F)ccc12`, the Potency entry in test [1], in test [2], in test [3], in test [4], in test [5] and in test [6] was “inactive” each time.

For `CC1CCC2(O1)C(C)(C)CC(O[C@@H]1O[C@H](CO[C@@H]3OC[C@](O)(CO)[C@H]3O)[C@@H](O)[C@H](O)[C@H]1O)CC2(C)O` (stereo not given in full), the Potency result in test [1], in test [2], in test [3], in test [5] and in test [6] was “inactive” in each case. In addition, the Potency in test [4] is 13 µM (active).
